Assay results published in PubChem BioAssay (NCI).
About 79,000 compounds went through this panel and 15% of them were active in at least one assay; those are over-represented in the sample as a whole. Calls of active or inactive are those of the source. Rule as the data show it: active = growth inhibition above about 70%; inactive = the rest.

Experiments:
[1] = NCI Yeast Anticancer Drug Screen. Data for the mec2-1 strain (AID 157); conditions: S. cerevisiae mec2-1 strain, hits give high values
Outline: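 Vehicle-treated cultures served as reference for growth inhibition of compound-exposed mec2-1 yeast.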

[2] = NCI Yeast Anticancer Drug Screen. Data for the rad14 strain (AID 159);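 also: 0% = growth of vehicle-treated control cultures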; conditions: S. cerevisiae rad14 strain growth inhibition, hits give high values
Outline: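 Compound-treated yeast with a defined DNA-repair lesion; growth inhibition normalised to vehicle-treated cultures.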

[3] = NCI Yeast Anticancer Drug Screen. Data for the sgs1 mgt1 strain (AID 161);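 also: 0% = growth of cultures given vehicle only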; conditions: S. cerevisiae sgs1 mgt1 strain, hits give high values
Outline: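 Inhibition of yeast growth, normalised to vehicle-treated controls, is reported for a strain bearing genetic alterations in DNA damage repair.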

[4] = NCI Yeast Anticancer Drug Screen. Data for the CLN2oe strain (AID 163);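 also: 0% = growth of vehicle-only control cultures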; conditions: S. cerevisiae CLN2oe strain, hits give high values
Outline: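 Inhibition relative to vehicle-treated yeast is reported. Cells: strain with genetic alteration in cell-cycle control, grown with compound.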

[5] = NCI Yeast Anticancer Drug Screen. Data for the cln2 rad14 strain (AID 165);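 also: 0% = growth equal to vehicle treated cultures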; conditions: S. cerevisiae cln2 rad14 strain, hits give high values
Outline: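 Each compound was tested on cln2 rad14 yeast. Inhibition of growth was calculated against vehicle-exposed controls.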

[6] = NCI Yeast Anticancer Drug Screen. Data for the bub3 strain (AID 167); conditions: S. cerevisiae bub3 mutant strain, hits give high values
Outline: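 Growth of a checkpoint-deficient yeast mutant is measured after compound exposure. Values represent inhibition relative to vehicle.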

[7] = NCI Yeast Anticancer Drug Screen. Data for the wt2 strain (AID 169);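 also: 0% = growth of vehicle-treated yeast cultures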; conditions: S. cerevisiae wt2 strain growth inhibition, hits give high values
Outline: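 Inhibition of yeast growth was determined after compound treatment, normalised to controls receiving only vehicle.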

[8] = NCI Yeast Anticancer Drug Screen. Data for the mlh1 strain (AID 171);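 also: 0% = growth of vehicle-treated control cultures of the same strain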; conditions: S. cerevisiae mlh1 strain growth inhibition, hits give high values
Outline: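 Vehicle-normalised growth inhibition of a repair- or checkpoint-altered yeast strain following compound treatment.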

[9] = NCI Yeast Anticancer Drug Screen. Data for the sgs1 strain (AID 173);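 also: 0% = growth of vehicle-only control cultures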; conditions: S. cerevisiae sgs1 mutant, hits give high values
Outline: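 Screen format: yeast with repair or checkpoint alterations, compound exposure, growth read relative to vehicle.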

[10] = NCI Yeast Anticancer Drug Screen. Data for the mlh1 rad18 strain (AID 175); conditions: S. cerevisiae mlh1 rad18 strain growth inhibition, hits give high values
Outline: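 Vehicle-treated cultures served as the reference for growth inhibition in a yeast strain carrying DNA damage repair alterations exposed to each compound.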

[11] = NCI Yeast Anticancer Drug Screen. Data for the rad18 strain (AID 177); conditions: S. cerevisiae rad18 mutant growth inhibition, hits give high values
Outline: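 Test articles were incubated with altered yeast defective in DNA damage repair. Results are given as inhibition of growth versus vehicle.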

[12] = NCI Yeast Anticancer Drug Screen. Data for the mgt1 strain (AID 153); conditions: S. cerevisiae mgt1 mutant growth inhibition, hits give high values
Outline: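 mgt1 strain exposed; growth vs vehicle control recorded as inhibition.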

[13] = NCI Yeast Anticancer Drug Screen. Data for the rad50 strain (AID 155);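 also: 0% = growth of vehicle-only cultures of the same strain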; conditions: S. cerevisiae rad50 strain growth inhibition, hits give high values
Outline: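 Compounds were tested on a yeast strain with an engineered DNA damage repair alteration; the reported value is growth inhibition normalised to vehicle treatment.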

[14] = NCI Yeast Anticancer Drug Screen. Data for the rad50EPP+ strain (AID 151);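 also: 0% = growth of vehicle-treated control cultures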; conditions: S. cerevisiae rad50 mutant strain, hits give high values
Outline: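 In this screen, rad50EPP+ yeast were exposed to compounds. Growth inhibition was scored against vehicle-treated controls.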

[15] = at 5.0 µM (retest, dose inferred, filed as 0.5)
[16] = at 50.0 µM (retest, dose inferred, filed as 5.0)

Measured: growth inhibition

CC(=O)Nc1ccc(/C=C(\C#N)c2ccc(C)cc2)cc1
active: [10]; [16] 97%
inactive: [1]; at 100.0 µM -30% | [2]; at 1.2 µM 1% | [2]; at 3.7 µM -9% | [2]; at 11.0 µM -5% | [2]; at 33.0 µM 4% | [2]; at 100.0 µM 1% | [3]; [15] -12% | [3]; [16] 45% | [3]; at 50.0 µM 24.6% | [4]; at 1.2 µM -3% | [4]; at 3.7 µM -1% | [4]; at 11.0 µM -3% | [4]; at 33.0 µM 8% | [4]; at 100.0 µM 20% | [5]; [15] 63% | [5]; [16] 2% | [5]; at 50.0 µM 19.2% | [6]; at 1.2 µM -27% | [6]; at 3.7 µM -21% | [6]; [15] -11% | [6]; at 11.0 µM -12% | [6]; at 33.0 µM 7% | [6]; [16] 39% | [6]; at 50.0 µM 63.7% | [6]; at 100.0 µM -16% | [7]; at 1.2 µM -1% | [7]; at 3.7 µM 9% | [7]; at 11.0 µM 6% | [7]; at 33.0 µM 5% | [7]; at 100.0 µM 0% | [8]; at 1.2 µM -20% | [8]; at 3.7 µM -21% | [8]; at 11.0 µM -18% | [8]; at 33.0 µM -6% | [8]; at 100.0 µM -10% | [9]; at 1.2 µM -21% | [9]; at 3.7 µM -19% | [9]; at 11.0 µM -23% | [9]; at 33.0 µM -13% | [9]; at 100.0 µM -17% | [10]; [15] 34% | [10]; at 50.0 µM 24.6% | [11]; at 1.2 µM -18% | [11]; at 3.7 µM -9% | [11]; at 11.0 µM -17% | [11]; at 33.0 µM -3% | [11]; at 100.0 µM -16%

c1ccc2c(c1)sc1nc3ccncc3nc12
active: [13]; at 1.2 µM 79% | [13]; at 33.0 µM 76% | [13]; [16] 87% | [13]; at 50.0 µM 90% | [13]; at 100.0 µM 87%
inactive: [12]; at 1.2 µM 2% | [12]; at 3.7 µM -2% | [12]; at 11.0 µM -1% | [12]; at 33.0 µM -1% | [12]; at 100.0 µM 2% | [13]; at 3.7 µM 35% | [13]; [15] -55% | [13]; at 11.0 µM 61% | [1]; at 1.2 µM 5% | [1]; at 3.7 µM 1% | [1]; [15] -38% | [1]; at 11.0 µM 0% | [1]; at 33.0 µM 3% | [1]; [16] -8% | [1]; at 50.0 µM 28.1% | [1]; at 100.0 µM 9% | [2]; at 1.2 µM 21% | [2]; at 3.7 µM 10% | [2]; at 11.0 µM 11% | [2]; at 33.0 µM 19% | [2]; at 100.0 µM 29% | [3]; [15] -61% | [3]; [16] -16% | [3]; at 50.0 µM 3.7% | [5]; [15] -50% | [5]; [16] -8% | [5]; at 50.0 µM 9.05% | [6]; at 1.2 µM 10% | [6]; at 3.7 µM 3% | [6]; [15] -51% | [6]; at 11.0 µM 8% | [6]; at 33.0 µM 11% | [6]; [16] 1% | [6]; at 50.0 µM 6.1% | [6]; at 100.0 µM 20% | [7]; at 1.2 µM 13% | [7]; at 3.7 µM 12% | [7]; at 11.0 µM 17% | [7]; at 33.0 µM 17% | [7]; at 100.0 µM 29% | [8]; at 1.2 µM -5% | [8]; at 3.7 µM -1% | [8]; at 11.0 µM 1% | [8]; at 33.0 µM 8% | [8]; at 100.0 µM 12% | [9]; at 1.2 µM -5% | [9]; at 3.7 µM -8% | [9]; at 11.0 µM 3% | [9]; at 33.0 µM 9% | [9]; at 100.0 µM 13% | [10]; [15] -110% | [10]; [16] -30% | [10]; at 50.0 µM 32.7% | [11]; at 1.2 µM 0% | [11]; at 3.7 µM -3% | [11]; at 11.0 µM 1% | [11]; at 33.0 µM 10% | [11]; at 100.0 µM 22%

[O-][n+]1c2ccc(O)cc2nc2ccc(Cl)cc21
active: [12]; at 100.0 µM 81% | [13]; at 33.0 µM 81% | [13]; at 50.0 µM 81.9% | [13]; at 100.0 µM 84% | [1]; at 50.0 µM 75% | [2]; at 100.0 µM 73% | [6]; at 50.0 µM 78.8% | [8]; at 100.0 µM 78% | [10]; at 50.0 µM 86.8% | [11]; at 33.0 µM 79% | [11]; at 100.0 µM 82%
inactive: [14]; at 1.2 µM 5% | [14]; at 3.7 µM 16% | [14]; at 11.0 µM 37% | [14]; at 33.0 µM 57% | [14]; at 100.0 µM 56% | [12]; at 1.2 µM 8% | [12]; at 3.7 µM 22% | [12]; at 11.0 µM 34% | [12]; at 33.0 µM 65% | [13]; at 1.2 µM 6% | [13]; at 3.7 µM 24% | [13]; [15] -5% | [13]; at 11.0 µM 51% | [13]; [16] 17% | [1]; at 1.2 µM 0% | [1]; at 3.7 µM 9% | [1]; [15] 5% | [1]; at 11.0 µM 25% | [1]; at 33.0 µM 41% | [1]; [16] -13% | [1]; at 100.0 µM 51% | [2]; at 1.2 µM 0% | [2]; at 3.7 µM 8% | [2]; at 11.0 µM 30% | [2]; at 33.0 µM 58% | [3]; [15] -12% | [3]; [16] -1% | [3]; at 50.0 µM 67% | [4]; at 1.2 µM 0% | [4]; at 3.7 µM 9% | [4]; at 11.0 µM 20% | [4]; at 33.0 µM 34% | [4]; at 100.0 µM 49% | [5]; [15] -4% | [5]; [16] 9% | [5]; at 50.0 µM 43.1% | [6]; at 1.2 µM 5% | [6]; at 3.7 µM 2% | [6]; [15] -7% | [6]; at 11.0 µM 23% | [6]; at 33.0 µM 41% | [6]; [16] 11% | [6]; at 100.0 µM 59% | [7]; at 1.2 µM 5% | [7]; at 3.7 µM 11% | [7]; at 11.0 µM 26% | [7]; at 33.0 µM 46% | [7]; at 100.0 µM 61% | [8]; at 1.2 µM 4% | [8]; at 3.7 µM 10% | [8]; at 11.0 µM 28% | [8]; at 33.0 µM 62% | [9]; at 1.2 µM 4% | [9]; at 3.7 µM 10% | [9]; at 11.0 µM 26% | [9]; at 33.0 µM 46% | [9]; at 100.0 µM 59% | [10]; [15] -24% | [10]; [16] 53% | [11]; at 1.2 µM 7% | [11]; at 3.7 µM 23% | [11]; at 11.0 µM 47%
